Screens deposited in PubChem BioAssay by National Center for Advancing Translational Sciences (NCATS).
Compounds with a hit are over-represented: about 19% of the library has one in this group of screens.
TDP1 cell CPT – growth inhibition of DT40 Tdp1-/-;hTDP1 cells with camptothecin (screen for TDP1 inhibitors). AID 686979. 420,000 compounds, 12% hits. chicken DT40 Tdp1-/-;hTDP1 cells + 20 nM CPT, ATP luminescence, 48 h. Potency, µM (highest dose often 46.2 µM), without a hit: top-dose activity change, negative = growth inhibition, actives largely listed as inhibitors; also: potency is read from the fitted curve at half-maximal effect; nearly all actives have a fitted effect of over 55% in size
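Chicken DT40 Tdp1-/- cells stably complemented with human TDP1 were seeded at 400 cells/well in medium containing 20 nM camptothecin, exposed to pin-transferred compounds, and grown at 37 °C for at least 48 hr. Viability was read as ATP luminescence.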
IL-1B inflam inh – blocks inflammasome-driven IL-1 beta release. THP-1 LPS/ATP IL-1B secretion, AlphaLISA, 16 h; stronger effect = lower value. activity change, % at 57.5 µM. 360,000 compounds, 4.7% hits. AID 743279; in the data active = activity change below about -50%; inconclusive = mostly about -30% to -49%
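Secreted IL-1B measured by AlphaLISA bead assay after 16 h compound exposure of THP-1 cells; compounds (final up to 57.5 uM) added 1 h before LPS (250 ng/mL) and ATP (1.25 mM) stimulation; lower signal means less secretion.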
HT1080 IDH1KD tx – kills HT-1080 cells with IDH1 knockdown | HT-1080 IDH1 knockdown viability, ATP luminescence, 48 h | AID 686971 | 360,000 compounds, 2% hits | Potency, µM (doses to about 46.1 µM), for inactives: at the top dose activity, negative = toxicity, most hits filed as cytotoxic;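 also: potency is read from the fitted curve at half-maximal effect; 0% = DMSO wells and -100% = cell-free medium wells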
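Cytotoxicity counter-line: IDH1KD HT-1080, 48 h, CellTiter-Glo. Curves classed by r2, magnitude and activity.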
HT1080-NT tox – kills 2HG-producing HT-1080-NT fibrosarcoma cells | HT-1080-NT fibrosarcoma viability, CellTiter-Glo ATP luminescence, 48 h | Potency, µM (top dose mostly 46.1 µM), without a hit: at the highest dose activity, negative = less viability, hits mostly cytotoxic | 360,000 compounds, 1.6% hits;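 also: NT is the 2HG producing partner of a matched IDH1 knockdown line; potency is read from the fitted curve at half-maximal effect; 0% = DMSO-treated cells and -100% = media-only wells without cells; nearly all actives have a fitted effect of over 55% in size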
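Compounds were tested in concentration-response format on HT-1080-NT cells for 48 hours at 37 degrees C. Cell viability came from CellTiter-Glo luminescence; curves were classified by r2, response magnitude and activity.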
DT40 TDP1 no CPT – qHTS for Inhibitors of human tyrosyl-DNA phosphodiesterase 1 (TDP1): qHTS in cells in absence of CPT | DT40 Tdp1-/- hTDP1 cells, no CPT, ATP luminescence, 48 h | 420,000 compounds, 15% hits | Potency, µM (top dose mostly 46.2 µM), inactives show at the highest dose activity change, negative = growth inhibition, usual class: inhibitors; also: potency is read from the fitted curve at half-maximal effect; nearly all actives have a fitted effect of over 55% in size
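Cells were dispensed at 400 per well, compounds added by pin tool, plates incubated ≥48 hr at 37 °C, then CellTiter-Glo added for 30 min at room temperature before luminescence reading. Line: DT40 Tdp1-/- complemented with hTDP1; camptothecin omitted.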
An asterisk follows results filed as active; ? = inconclusive; nt = no result given. Unless noted, calls follow the shape of the dose curve; as a rule, active = well fitted curve in the direction sought with a large enough effect; inconclusive = small, poorly fitted or top-dose-only effect, or another doubt; inactive = no such curve, though single readings can be large; an effect the other way counts as inactive or inconclusive. Unless noted, % is scaled to controls: 0 for no effect and ±100 for the full control effect.

SMILES	TDP1 cell CPT	IL-1B inflam inh	HT1080 IDH1KD tx	HT1080-NT tox	DT40 TDP1 no CPT
CC(C)CNC(=S)N1CCC(C(=O)c2ccc(Cl)cc2)CC1	10µM*	-21	-21%	-12%	?
Cc1onc(-c2c(Cl)cccc2Cl)c1C(=O)c1ccccc1	23µM*	22	-8%	-2%	21µM*
CCOC(=O)CCNC(=O)CNC(=O)OCc1ccccc1	-8%	36	12%	15%	0%
COc1cccc(Cn2c3ccc(NC(=O)CCc4ccc(F)cc4)cc3c(=O)n2C)c1	4.6µM*	43	4.1µM*	?	3.7µM*
NNC(=O)CSc1cccc2cccnc12	4%	-27	14%	0%	3%
Cc1cc(=O)[nH]c(SCC(=O)N2CCN(C(c3ccccc3)c3ccccc3)CC2)n1	18µM*	-11	1%	-2%	?
CC1(C)Nc2ccccc2C(=O)N1c1ccccc1	8%	-12	2%	6%	2%
CCCCCCC1CCC(C(=O)N2CCOCC2)CC1 (centres undefined)	?	43	-9%	10%	?
CN(N=O)c1ccc(/C=C/c2ccccc2)cc1	?	nt	nt	nt	-17%
O=C1CCN(Cc2ccc([N+](=O)[O-])cc2)CCN1[C@H](CO)c1ccccc1	?	-3	10%	12%	-9%
CCOC(=O)C1CCN(C(=O)c2ccccc2CCc2ccccc2)CC1	?	22	-3%	-2%	?
COc1ccc(OCc2nc3ccccc3n2C(C)C)cc1	-4%	?	?	-7%	?
CCC(Oc1ccccc1)C(=O)Nc1cc(-c2ccccc2OC)nn1-c1ccccc1 (centres undefined)	?	nt	nt	nt	23µM*
O=C(c1ccco1)N1CCC2(CCCN(Cc3ccccc3)C2)CC1	-4%	nt	nt	nt	?
COc1ccc(/C=N/NC(=O)c2ccncc2)cc1COc1ccc(NC(C)=O)cc1	5.8µM*	-9	?	-1%	8.2µM*
COc1ccc(CCN2C(=O)C=CC2=O)cc1OC	0.82µM*	-115*	6.5µM*	?	1.3µM*
COc1ccc(C)cc1N(C(=O)c1ccccc1F)c1nc2ccccc2s1	?	8	-15%	-2%	18µM*
Cc1cc(=O)n2[nH]c(-c3ccc(Cl)cc3)cc2n1	18µM*	4	-1%	-1%	21µM*
O=C(OCC(=O)N1CCN(C(=O)c2ccco2)CC1)c1ccccc1OCc1ccc(Cl)cc1	16µM*	0	4%	17%	23µM*
Cc1ccccc1C(=O)Nc1ccc2nc3n(c(=O)c2c1)CCCC3	-14%	?	9%	1%	-18%
O=S1(=O)CCO[C@H]2Cc3ccccc3[C@H]2N1Cc1ccccc1Br	?	-1	2%	-1%	23µM*
COc1ccc(/C=N/NC(=O)CC2N=C(Cc3ccccc3)NNC2=O)cc1OC (centres undefined)	-23%	-21	18%	-2%	-20%
Cc1cccc2cc3cccc(C)c3nc12	-25%	0	4%	2%	-21%
CCN(CC)CC(=O)N1CCCC(N2CCN(c3cccc(C(F)(F)F)c3)CC2)C1 (centres undefined)	?	0	-17%	-13%	?
COc1ccc(NC(=O)c2cc3c(=O)n(Cc4ccco4)ccc3nc2C)c(OC)c1	-17%	nt	nt	nt	?
CN(Cc1ccccc1)C(=O)CSc1nc(-c2ccc(F)cc2)cc(C(F)(F)F)n1	21µM*	nt	nt	nt	15µM*
CCN(CC)C(=O)CC(c1ccc(F)cc1)c1ccco1 (centres undefined)	?	-10	11%	5%	?
